High-throughput results deposited in PubChem by Broad Institute.
HSF-1 act: increases HSF-1 driven luciferase reporter signal; NIH3T3-HGL HSF-1 luciferase reporter, MG132, 8 h; 100% = twice DMSO control signal; activation, % at 9 µM; hit rate 1.7% among 300,000;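 active = mean replicate activation of at least 50% with a set share of replicates each reaching 50%; inconclusive = only one of those two conditions met; inactive = mean below 50% and too few replicates reaching it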
esBAF inh: blocks esBAF chromatin remodeling in mouse ES cells. reporter increase, % at 12.5 µM. AID 602393. Bmi1-luciferase knock-in reporter, 24 h; 100% = twice the neutral-well signal. hit rate 2% among 350,000; in the data active = activation above about 40%; inconclusive = no clear call, values can overlap the other calls;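 also: a rise in the Bmi1 reporter signal indicates esBAF inhibition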
HSF1 inhib: HSF1 inhibition; NIH3T3-HGL HSE-luciferase, MG132-induced, luminescence 8 h; hits give low values; AID 2098; activity change, negative = inhibition, % at 7.5 µM (by protocol); hit rate 0.77% among 300,000;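 active = more than half of replicate wells show activity change below -50%, luminescence cut by over half; inconclusive = some wells, but at most half, below -50%; inactive = no replicate well below -50%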;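 also: luciferase reports HSF-1 transcriptional activity via heat shock element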
Vif inh: HIV Vif inhibition; HEK293T cells, Vif self-association by quenched fluorescence, imaging, 24 h; inhibition, % at 7.49 µM; hit rate 0.35% among 340,000; in the data active = inhibition above about 50%, passing the limit was not always enough; inconclusive = no clear call, values can overlap the other calls; inactive = below about 31%
A number is an active result; n = inactive; u = inconclusive; x = no result given. A selection: hits, their analogues and other compounds. The true share with any hit is near 3.4%.

SMILES	HSF-1 act	esBAF inh	HSF1 inhib	Vif inh
O=C(/C=C/c1ccco1)NC(=S)Nc1cccc(C(=O)O)c1	n	n	n	n
Cc1ccc(-n2c(C)nn(CCOc3ccccc3)c2=O)cc1	n	45	n	n
C[C@@H]1CCCCO[C@H](CN(C)C(=O)Nc2ccc(F)cc2)[C@H](C)CN([C@@H](C)CO)C(=O)c2cc(NC(=O)Nc3ccc(C(F)(F)F)cc3)ccc2O1	x	n	x	x
O=C(C[C@@H]1C[C@@H]2c3cc(NC(=O)Nc4ccccc4F)ccc3O[C@@H]2[C@H](CO)O1)NC1CCCC1	x	n	x	x
Cc1cccn2c(=O)c3cc(S(=O)(=O)c4ccccc4)c(=N)n(Cc4ccco4)c3nc12	n	n	n	n
C[C@@H]1CCCCO[C@@H](CN(C)C(=O)c2ccccc2)[C@@H](C)CN([C@@H](C)CO)C(=O)c2cc(NC(=O)Nc3ccc(C(F)(F)F)cc3)ccc2O1	x	n	x	x
O=C(C[C@H]1CC[C@@H]2[C@H](COC[C@H](O)CN2Cc2ccc(Cl)cc2)O1)NCc1cccc(F)c1	x	n	x	x
COC(=O)c1sc(N)c(C(=O)OC)c1Cn1ncc(Cl)c(Cl)c1=O	61.3	n	n	n
CC(=O)N1[C@@H](CO)[C@@H](c2ccc(-c3ccccc3)cc2)[C@@H]1CNC(=O)C1CC1	x	n	x	x
COCc1nnc(NC(=O)c2sc3ccccc3c2Cl)s1	n	51	n	n
Cc1ccc(-c2n[nH]c(Cc3ccccc3)n2)cc1	n	53.8	n	n
C[C@@H]1CCCCO[C@@H](CN(C)CC2CCCCC2)[C@@H](C)CN([C@H](C)CO)C(=O)c2cc(NS(=O)(=O)c3ccccc3)ccc2O1	x	n	x	x
Cc1ccc(C)c(NC(=O)CSc2n[nH]c(-c3ccccn3)n2)c1	n	n	n	n
COc1ccc(Nc2ncnc3ccccc23)c(OC)c1	n	n	n	x
Cc1ccc(-c2ccnc(-c3ccc(O)cc3)n2)cc1	65	x	n	n
O=C(COc1ccc2cc(Br)ccc2c1)N1CCOCC1	x	48	x	n
CCOC(=O)CC(=O)CSc1nc2sc(C)cc2c(=O)n1Cc1ccco1	n	n	n	x
Cc1noc(C)c1-c1csc(N2CCC(C(N)=O)CC2)n1	x	74.4	x	n
CCOC(=O)c1sc(=NC(=O)c2ccc(Cl)s2)n(C)c1C	n	x	n	n
CC(C)c1ccc2c(c1)[C@H]1OCC[C@H]1[C@@H](c1cccs1)N2	122.0	x	n	n
O=C(CN1C(=O)CCC1=O)Nc1nc2c(F)cc(F)cc2s1	n	n	n	n
CCCCc1ccc(NS(=O)(=O)c2c(C)n(C)c(=O)n(C)c2=O)cc1	64	n	n	n
O=C(NCC(=O)N1CCCCC1)c1sc2ccccc2c1Cl	x	n	x	n
Cc1ccsc1C(=O)Nc1ccc(OCc2ccccc2)cc1	u	54	n	n
COc1cc(/C=N\Nc2nncn2N)ccc1OC(C)=O	56	n	n	n
SMILES	HSF-1 act	esBAF inh	HSF1 inhib	Vif inh
Cc1nn(-c2nc3ccccc3s2)c(C)c1Oc1ccccc1O	u	45	n	x
CCOC(=O)N1CCN(Cc2c(NC(=O)c3ccco3)sc(C)c2C)CC1	99.3	n	n	n
CCCC#Cc1ccc2c(c1)O[C@H](CN(C)C(=O)COC)[C@H](C)CN([C@@H](C)CO)S2(=O)=O	x	n	x	x
Fc1ccc2cnc(-c3cccnc3)cc2c1	x	n	x	n
Nc1cccc(C(=O)O)c1	n	n	n	n
CCOC(=O)N1CCN(C(=O)c2cc(COc3c(F)cccc3F)on2)CC1	n	57.8	n	n
COc1ccc(C(O)c2nc(-c3ccc(C)c(C)c3)cs2)cc1 (centres undefined)	x	n	x	n
COc1ccc(NC(=O)N2CCCc3ccccc32)cc1	n	41.0	n	n
C[C@@H]1CN([C@@H](C)CO)C(=O)c2cc(NC(=O)Nc3ccc(C(F)(F)F)cc3)ccc2O[C@H]1CN(C)S(=O)(=O)c1ccccc1	x	n	x	x
CCOC(=O)c1c(-c2ccccc2)csc1NC(=O)CCN1CCOCC1	74	x	n	n
Cn1c(N)c(C(=O)CSc2nc3ccccc3c(=O)n2Cc2ccccc2)c(=O)n(C)c1=O	n	x	n	n
Cc1ccc(S(=O)(=O)N(C)C[C@H]2Oc3ccc(NC(=O)Nc4ccc(C(F)(F)F)cc4)cc3C(=O)N([C@@H](C)CO)C[C@@H]2C)cc1	x	n	x	x
Cc1ccccc1-c1nnc(SCc2ccccc2F)o1	74.4	u	n	n
O=C(c1ccco1)n1nc(-c2ccccc2)nc1NCc1ccco1	n	n	n	n
N#C/C(=C/c1ccc(-c2cc(C(=O)O)cc(C(=O)O)c2)o1)c1nc2ccccc2s1	n	x	n	x
Cc1ccc(C(=O)Nc2nc3c(s2)CCCC3)o1	60	n	n	n
C(#Cc1ccc2c(c1)COc1c3ccccc3nn1-2)c1ccccc1	n	63.5	n	n
C[C@@H]1CN([C@H](C)CO)C(=O)Cc2cc(NS(=O)(=O)c3cccs3)ccc2O[C@H]1CN(C)S(=O)(=O)c1ccc(F)cc1	x	n	x	x
Nc1nnc(SCCCOc2ccc(F)cc2)s1	n	n	n	n
COC(=O)c1ccccc1NC(=O)c1nc(S(=O)(=O)Cc2ccccc2)ncc1Cl	n	n	n	n
O=C(c1ccc(-c2ccc([N+](=O)[O-])cc2)o1)N1CCCCC1	87.2	x	n	n
CC(=O)Nc1ccc(Nc2nc(C)nc3c2oc2ccccc23)cc1	n	n	n	n
O=C(O)CSCC(=O)Nc1ccc(C2CCCCC2)cc1	n	x	-78	n
O=C(/C=C/c1cn(-c2ccccc2)nc1-c1cccnc1)c1ccco1	119	x	n	n
COc1ccc(NC(=O)c2coc3ccccc23)cc1OC	n	83	n	n
SMILES	HSF-1 act	esBAF inh	HSF1 inhib	Vif inh
CCOC(=O)CNC(=O)CSc1ncnc2c1nnn2-c1ccc(F)cc1	95	n	n	n
O=[N+]([O-])c1ccccc1/C=C/c1ccc2ccccc2n1	97.9	51.6	n	n
Cc1ccc(Nc2cc(-n3cccn3)ncn2)c(C)c1	52	u	n	n
Cc1ccc(Cn2c(Sc3ncccn3)nc3c2c(=O)[nH]c(=O)n3C)cc1	n	n	-65.0	n
CCOC(=O)c1c(-c2ccc(C)o2)csc1NC(=S)NC(=O)N(C)C	56	n	n	n
C[C@H]1CN([C@@H](C)CO)C(=O)Cc2cc(NC(=O)Cc3cn(C)c4ccccc34)ccc2O[C@H]1CN(C)C(=O)Nc1ccc2c(c1)OCO2	x	n	x	x
Cc1ccc(NC(=O)c2cc(C)nc3ccccc23)cc1	n	n	n	n
CCOC(=O)C1=C(C)NC(=O)NC1/C=C/c1ccccc1OC (centres undefined)	n	x	n	n
N#C/C(=C/c1ccc(N2CCCCC2)cc1)c1cccc(F)c1	n	66	n	n
CCOc1ccc2nc(COC(=O)c3cccc([N+](=O)[O-])c3)c(C(C)=O)[n+]([O-])c2c1	68.8	x	n	n
C[C@@H]1CN([C@@H](C)CO)C(=O)c2cc(C#CC3CCCCC3)cnc2O[C@@H]1CN(C)Cc1cccnc1	x	n	x	x
Cc1ccc(-c2noc(-c3ccccc3C(=O)N3CCCC3)n2)cc1	n	n	n	n
Cc1cc(C)n2nc(C(=O)N/N=C/c3c4ccccc4cc4ccccc34)nc2n1	188.4	x	n	n
Oc1ccc2ccccc2c1/C=N/Nc1nnc(-c2ncc[nH]2)c2ccccc12	n	n	n	87
